Source: PubChem (several laboratories)
Compounds with a hit are over-represented: about 2.5% of the library has one in this group of screens.
PfM18AAP inh: PfM18AAP inhibitors, malaria aminopeptidase, primary screen, biochemical, QFRET, recombinant enzyme; M18 aspartyl aminopeptidase (Plasmodium falciparum 3D7); H-Glu-NHMec fluorogenic cleavage; inhibition, % at 7.35 µM; actives 1.2% (n = 290,000);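 active means inhibition above the campaign mean inhibition over all tested compounds plus 3 SD, cut at about 28% in these data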;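 further: 0% = plate median of test compound wells and 100% = 2 mM ZnCl2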
HDAC3 inh: HDAC3 deacetylase inhibitors, primary screen, biochemical, fluorescence, cell-free homogeneous | recombinant HDAC3, fluorogenic peptide/trypsin coupled | inhibition, % at 8.3 µM | actives 0.15% (n = 320,000); in the data active means inhibition above about 26%, passing the limit was not always enough; inconclusive means no clear call, values can overlap the other calls
Target sequence (O15379 whole entry, looked up): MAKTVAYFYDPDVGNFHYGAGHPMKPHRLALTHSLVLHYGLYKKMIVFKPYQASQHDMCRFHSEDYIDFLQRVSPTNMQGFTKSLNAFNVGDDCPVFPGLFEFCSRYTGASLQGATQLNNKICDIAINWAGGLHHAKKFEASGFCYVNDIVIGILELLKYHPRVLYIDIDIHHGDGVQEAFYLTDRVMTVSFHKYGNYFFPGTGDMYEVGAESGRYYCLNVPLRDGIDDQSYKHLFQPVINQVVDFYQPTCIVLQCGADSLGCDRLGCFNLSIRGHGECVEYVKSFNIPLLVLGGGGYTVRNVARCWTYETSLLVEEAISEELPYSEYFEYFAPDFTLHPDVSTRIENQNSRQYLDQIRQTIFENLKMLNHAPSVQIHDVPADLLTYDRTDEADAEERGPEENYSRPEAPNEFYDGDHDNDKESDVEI
PHOSPHO1 block: PubChem AID 1565 | recombinant PHOSPHO1, absorbance phosphatase assay | actives 1.1% (n = 290,000) | inhibition, % at 13.3 µM; in the data active means inhibition above about 60%
Target sequence (Q8TCT1 whole entry, looked up): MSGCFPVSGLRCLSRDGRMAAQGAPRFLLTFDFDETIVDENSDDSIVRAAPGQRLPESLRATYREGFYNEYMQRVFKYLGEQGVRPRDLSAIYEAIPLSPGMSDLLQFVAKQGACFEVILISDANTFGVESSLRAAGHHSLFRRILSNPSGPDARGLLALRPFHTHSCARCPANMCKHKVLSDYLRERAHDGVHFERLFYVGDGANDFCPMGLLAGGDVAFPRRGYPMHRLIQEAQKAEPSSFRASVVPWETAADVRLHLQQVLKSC
p97 ATPase inh: inhibitors of human p97 ATPase, primary screen, biochemical; Transitional endoplasmic reticulum ATPase (Homo sapiens), P55072; recombinant p97 ATPase, Kinase-Glo ATP luminescence, 3 h; actives 0.42% (n = 220,000); inhibition, % at 8 µM; AID 1481, 2009; in the data active means inhibition above about 15%;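 further: 0% = DMSO vehicle and 100% = wells lacking enzyme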
SUMO HTRF inh: inhibitors of in vitro SUMOylation cascade, primary screen, biochemical, HTRF, uHTS | HTRF SUMOylation assay, SAE1/SAE2 + UBC9 | AID 2006, 2009 | inhibition, % at 35 µM | actives 0.36% (n = 290,000); in the data active means inhibition above about 50%, passing the limit was not always enough; inconclusive means no clear call, values can overlap the other calls
G6PDH CS: L. mesenteroides G6PDH inhibitors, counter-screen for G6PDH-coupled screening assays, biochemical, Leuconostoc mesenteroides enzyme | Purified L. mesenteroides G6PDH, diaphorase/resazurin coupled fluorescence, 45 min | actives 0.12% (n = 200,000) | AID 1020, 2008 | inhibition, % at 5 µM; in the data active means inhibition above about 50%
* marks the source's active call; other numbers are inactive results; ? = inconclusive; / = no result shown.

SMILES | PfM18AAP inh | HDAC3 inh | PHOSPHO1 block | p97 ATPase inh | SUMO HTRF inh | G6PDH CS
CCOc1ccc(S(=O)(=O)Nc2cc(Sc3ncn[nH]3)c3oc(=O)sc3c2)cc1 | 29.1* | 0.1 | 102.9* | 7.7 | -34.7 | 0.8
C#CCOc1ccc(C2C3=C(CC(C)(C)CC3=O)N(CC(=O)O)C3=C2C(=O)CC(C)(C)C3)cc1OC | 31.6* | 1.5 | 24.1 | / | 2.4 | /
CC1=C(SCCC#N)S/C(=C2\SC(C)=C(SCCC#N)S2)S1 | -81.0 | 4.9 | 95.2* | 3.3 | 2.6 | 1.9
CCn1c2ccccc2c2cc(NC(=O)CSc3nnc(-c4ccccc4OC)n3N)ccc21 | 12.1 | 1.6 | 78.5* | 8.5 | -35.8 | -1.3
Cn1c(CSc2nc3ccccc3s2)n[nH]c1=S | 30.0* | -5.4 | 72.8* | 0.7 | -5.2 | -26.8
CC1CCN(CCCn2c(=S)[nH]c3ccc(N4CCOCC4)cc3c2=O)CC1 | 7.1 | 10.1 | -51.7 | 0.3 | 55.6* | 10.5
O=C(CSc1nnc(-c2ccco2)c(-c2ccco2)n1)c1ccccc1 | 26.4 | 13.4 | 46.6 | 9.7 | 86.8 | 29.3
Cc1cccc(NC(=O)C2CCN(C(=O)NCc3ccccc3)CC2)c1C | 0.6 | 0.8 | 27.0 | / | -1.6 | /
COc1ccc(C2CC(c3ccc(Cl)cc3Cl)n3nc(N)nc3N2)cc1 (centres undefined) | 0.9 | -0.5 | -0.6 | 1.6 | 4.7 | 4.2
CC(=O)c1c(COC(=O)c2ccc(C)cc2)nc2ccccc2[n+]1[O-] | -1.2 | 0.3 | -1.3 | 5.8 | 15.4 | /
CCC(=O)NC(=S)NNC(=O)c1ccc(O)cc1 | 11.4 | 5.7 | 80.6* | 4.3 | -2.3 | -3.2
O=C(CSCc1nc2scc(-c3cccs3)c2c(=O)[nH]1)Nc1ccccn1 | 0.0 | / | 17.6 | / | 7.0 | /
CN1/C(=C\C(=O)c2ccco2)C(C)(C)c2ccccc21 | 5.8 | -0.1 | -28.4 | -2.0 | -20.4 | 5.0
COc1cc(/C=C2\N=C(C)OC2=O)cc(Cl)c1OC(C)=O | 8.5 | 2.5 | 28.0 | / | -14.8 | /
O=C(CN1CCN(C(=O)N2CCOCC2)CC1)Nc1cc(Cl)ccc1Cl | -9.2 | -5.5 | 22.4 | / | 16.1 | /
C#CCOc1ccc(C2C3=C(CC(C)(C)CC3=O)N(CC(=O)O)C3=C2C(=O)CC(C)(C)C3)cc1 | 4.8 | -50.6 | 29.5 | / | 22.3 | /
CC(C)(C)c1ccc(C(=O)N2CCC(C(=O)c3ccccc3)CC2)cc1 | 11.1 | 0.9 | -2.4 | / | -11.8 | /
CC(=O)c1c(C)nn(C(=O)c2cccs2)c1C | 7.4 | 40.9* | -6.8 | 3.1 | 12.7 | 3.7
CCOC(=O)c1ccc(NC(=O)CN2CCN(C(=O)c3ccco3)CC2)cc1 | 1.1 | -1.8 | 75.0* | / | 18.8 | /
C[C@@H]1CN([C@H](C)CO)C(=O)Cc2cc(NC(=O)Cn3cnnn3)ccc2O[C@@H]1CN(C)Cc1ccc(Cl)c(Cl)c1 | / | 2.4 | / | / | / | /
CN(C)S(=O)(=O)n1cc(/C=C(\NC(=O)c2ccccc2Cl)C(=O)NCCN2CCOCC2)c2ccccc21 | 1.4 | -5.4 | 64.9* | / | 1.1 | /
Cc1ccc(-n2c(N)c(C(=O)N3CCCCC3)sc2=S)cc1 | -25.2 | 6.7 | 75.8* | -1.1 | 17.5 | 3.4
CC(=O)c1cccc([N+](=O)[O-])c1 | / | -1.6 | / | / | / | /
CC(=O)c1c(COC(=O)c2cccnc2)nc2ccccc2[n+]1[O-] | -1.8 | 2.0 | 88.5* | -2.2 | 4.6 | 0.6
CS(=O)(=O)c1ccc(-c2cn3cc(C(=O)O)ccc3n2)cc1 | 0.2 | -58.0 | 60.9* | -0.8 | 29.0 | 4.3
SMILES | PfM18AAP inh | HDAC3 inh | PHOSPHO1 block | p97 ATPase inh | SUMO HTRF inh | G6PDH CS
CCOC(=O)c1sc(N2C(=O)C(O)=C(C(=O)c3ccco3)C2c2ccc([N+](=O)[O-])cc2)nc1C (centres undefined) | 17.2 | 3.9 | 19.8 | / | -5.7 | /
CCC1C(=O)N=C(SCC(=O)Nc2ccc(C)cc2)N(c2ccccc2)C1=O (centres undefined) | -4.1 | 4.1 | 21.7 | / | -19.4 | /
CC(C)C(=O)N(c1ccc2oc(=O)sc2c1)S(=O)(=O)c1ccccc1 | -4.3 | 1.1 | 92.1* | -3.8 | -11.1 | 1.6
COc1ccc(C2=NN(C(=O)c3cccs3)C(c3ccccc3O)C2)cc1 (centres undefined) | 9.9 | -1.4 | 11.2 | 1.4 | 56.5* | 9.4
CC(C)(C)c1cc(CN2CCCC(O)C2)c(O)c(C(C)(C)C)c1 (centres undefined) | 1.9 | 36.4* | -46.3 | -11.6 | -4.2 | 3.4
Cc1ccc(C2C(C#N)=C(N)SC(N)=C2C#N)o1 | -1.1 | -0.1 | 101.9* | 15.3* | 41.6 | 21.1
CCOC(=O)CC(=O)CSc1ccc2nnc(-c3ccc(F)cc3)n2n1 | -0.4 | -12.2 | 81.2* | 6.4 | 18.7 | 0.1
COc1ccc(-c2cn(CCO)c(-c3ccncc3)n2)cc1 | / | -1.9 | / | / | / | /
CCN1/C(=C/C=C/C=C/c2sc3ccccc3[n+]2CC)Sc2ccccc21 | 37.3* | 36.0* | -1.4 | 2.4 | 6.9 | 7.6
CCCCCCCCCC[N+](C)(C)CC/C=C1/c2ccccc2Sc2ccc(Cl)cc21 | 5.8 | 34.6* | 35.6 | / | -9.6 | /
Cc1cccc(CSc2nnc(-c3ccccn3)n2N)c1 | -13.8 | -1.4 | 63.4* | -4.9 | 24.9 | 8.6
CCOc1ccc(NC(=O)CN(C)C(=O)C2CCN(C(=O)c3ccc(Cl)cc3)CC2)cc1OCC | / | -1.0 | / | / | / | /
CCOC(=O)CC1C(=O)NCCN1Cc1cccs1 (centres undefined) | 2.6 | 3.9 | 64.3* | 2.4 | -6.7 | 8.4
O=[N+]([O-])c1cc(Cl)cc(/C=N/NC(=S)Nc2ccc(S(=O)(=O)N3CCOCC3)cc2)c1O | 14.3 | 7.6 | -129.7 | 1.9 | 94.6* | /
Cc1ccc2c(c1)[nH]c1c(N3CCN(Cc4ccccc4)CC3)ncnc12 | 2.4 | -7.9 | 20.6 | 6.9 | 5.2 | 2.6
CCc1ccccc1N1CSC2=C(C#N)C(c3ccccc3F)CC(=O)N2C1 (centres undefined) | 27.9 | 9.8 | 61.0* | 11.1 | 12.7 | 11.5
Cc1cccc(NC(=O)CSc2ncnc3sc(C)cc23)c1 | -1.4 | -11.9 | 32.0 | / | -6.5 | /
COc1ccc(C(c2nnnn2C(C)(C)C)N2CCN(c3nc4ccccc4s3)CC2)cc1 (centres undefined) | 4.8 | / | 24.5 | 3.9 | 10.2 | 7.9
COc1cccc(NC(=O)CN2C(=O)COc3ccc(S(=O)(=O)N4CCC(C)CC4)cc32)c1 | -6.2 | -5.6 | 41.2 | / | / | /
COC(=O)c1sc2cc(=O)n(-c3cccc(C(F)(F)F)c3)nc2c1O | 31.1* | 5.3 | -69.5 | 4.5 | -0.3 | 4.5
CN1c2ccsc2C(O)=C(C(=S)Nc2ccccc2)S1(=O)=O | 6.3 | -10.9 | 94.5* | 5.5 | 23.3 | 2.6
